# Experimental data reported in PubChem BioAssay (NCI).
# Several values for one entry are separate records, joined by “and”; a condition that tells them apart may be missing. Equal values may be shown once. The panel holds about 83,000 compounds, 20% with a hit somewhere; the sample as a whole holds those more often.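 96-well plates, one dose, 48 hours. Percent growth reported; active if below 10.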 Values without a mark were called inactive. Activity calls are given as the source filed them.
# System: HL-60(TB) leukemia
# Assay: NCI-60 one-dose screen, 48 h (100 = growth as untreated, 0 = no growth, -100 = all killed)
# Conditions: 10 µM unless noted
row,Structure (SMILES),growth
1,CCCCCn1sc(=O)n(Cc2ccc(CNC(=O)OCc3ccc4cccc(O)c4n3)cc2)c1=O,-13.5% (active)
2,CC(=O)[C@H]1CCC/C=C/[C@@H]2C[C@H](O)C[C@H]2[C@H](O)/C=C/C(=O)O1,-54.4% (active)
3,CCN(CC)CCCNc1cccc2c(SCc3ccccc3)ccnc12,-67.5% (active)
4,Clc1cc(Cl)cc(N2N=C(c3cccc(Nc4ccncc4)c3)CC2c2ccc3c(c2)OCO3)c1 (centres undefined),8.01% (active)
5,COC1=CC(c2ccc[nH]2)=N/C1=C\c1[nH]c(C)c(C(=O)CCCCC(=O)NCc2ccccc2)c1C,69%
6,CCc1cccc2c3c(sc12)C(c1ccc(Cl)cc1)C(C#N)=C(N)O3 (centres undefined),-8.89% (active)
7,CC(=O)NC(Cc1ccccc1)C(=O)Oc1ccc2ccccc2c1 (centres undefined),110% and 83.4%
8,CC(=O)Oc1cc(C(=O)O)cc(OC(C)=O)c1OC(C)=O,108% and 88.2%
9,CCC(C)C1(C2CCCC2)NC(=O)NC1=O (centres undefined),63.4% and 98.2%
10,COc1cccc(C(=O)NNc2nc(N3CCN(C4CCCCC4)CC3)nc(N3CCN(C(c4ccccc4)c4ccccc4)CC3)n2)c1,18.5%
11,N#Cc1c(-c2ccc(F)cc2)nc(N=Nc2c(O)[nH]c3ccc(Cl)cc23)nc1N1CCOCC1,73.3%
12,ClC(Cl)c1nc(-c2cccnc2)n2nc(-c3ccccc3)cc2n1,14.2%
13,C=CCNc1nnc(C)s1,139%
14,COc1cccc(NC(=O)[C@H](C(C)C)n2c(=O)[nH]c3ccccc3c2=O)c1,86.2%
